The structures appear in SMILES notation. Activity calls are given as the source filed them.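 Rule for the calls: active = fitted half-maximal concentration AC50 at or below ten times the highest valid tested dose, with signal falling as DNA is displaced (actives reach about 34 µM in these data); inconclusive = flat fit at moderate signal loss, or poor fit quality; inactive = the rest, including signal rising instead of falling.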

The results in this text go back to PubChem BioAssay AID504727 (Broad Institute, 2011).

A short description of the assay: DNA intercalators displacing acridine orange, dose response, artefact control for KSHV LANA DNA-binding inhibitor project, biochemical, fluorescence polarization, cherry-picked samples, set 2 (AID 504727). As to conditions: AC50: Acridine orange-DNA displacement; series mostly up to 35 µM.
One may read the AC50 as the concentration at which the activity in the assay is half-maximal. For the compound `CSC(=NS(=O)(=O)c1ccc(N)cc1)NS(=O)(=O)c1cccs1`, the AC50 entry was “inactive”. As for `Cc1ccc(S(=O)(=O)Nc2ccc(Br)cc2C(NCC(=O)O)c2ccccc2)cc1` (stereo not given), the AC50 result was “inactive”. The value for `O=c1nc(N2CCOCC2)ccn1-c1nc(-c2ccccc2)sc1-c1ccccc1` was “inactive”.

Consider `CCc1nnc(NC(=O)c2cccc(S(=O)(=O)N(C)c3ccccc3)c2)s1`, for which the AC50 result was “inactive”. Under `CCN(CC(=O)Nc1c(F)cccc1F)C(=O)CCCc1cccs1` stands “inactive”. On to `CC(C)N(Cc1ccccc1)C(=O)Cn1c(=O)cnc2ccccc21`, for which the AC50 result is “inactive”. Regarding `Cc1cc(C(F)(F)F)c2c(N)c(C(=O)Nc3cc(C)on3)sc2n1`, the AC50 entry is “inactive”. Under `COc1[nH]c(/N=C/c2ccccc2)c(C#N)c1C#N` stands “inactive”; under `Cc1noc(C)c1C(=O)N1CCN(c2ccc(OCc3ccccc3)cc2)CC1`, “inactive”; under `COc1ccccc1N1CCN(S(=O)(=O)c2c(C)[nH]c(C)c2C(=O)N2CCCC2)CC1`, “inactive”.

For the compound `CCN(CC)S(=O)(=O)N1CCN(S(=O)(=O)N2CCOCC2)CC1`, the AC50 result was “inactive”. Regarding `Nc1nc(C(F)(F)F)cc(=O)[nH]1`, the AC50 result is “inactive”. The value for `CCOC(=O)C(C)(C)N(Cc1ccccc1C)S(=O)(=O)c1ccc(Cl)c([N+](=O)[O-])c1` was “inactive”. Under `Clc1ccc(-c2nnc3sc(-c4ccc(Br)o4)nn23)cc1` stands “inactive”; under `COc1cccc(NC(=O)CN(C)CC(=O)NCc2ccco2)c1`, “inactive”; under `O=C(OCCN1C(=O)c2cccc3c(N4CCOCC4)ccc(c23)C1=O)c1ccc(Cl)cc1Cl`, 5.25 µM (active). Under `O=C(c1ccccc1)c1ccc(O)cc1O` stands 7.3 µM (active). On to `O=C(Nc1ccc2c(c1)OCO2)N1CCCc2ccccc21`, for which the AC50 result is “inactive”. The value for `COc1cc(-c2ccc(Nc3ccccc3C(=O)O)c(OC)c2)ccc1Nc1ccccc1C(=O)O` was “inactive”; that for `COc1ccc(-c2n[nH]c(=S)n2-c2ccc(C)cc2)cc1` was “inactive”.
